Experimental data published in the supplement of paper PMC11732987, “Enantioselective OTUD7B fragment discovery through chemoproteomics screening and high-throughput optimisation” (Communications Chemistry, 2025).

How the values were obtained:
[1] = molecular target: T1, USP38 (UniProt Q8NB14); test: log2 ratio of Biotin-Ahx-Ub-VS probe labelling (compound/DMSO); higher = less target engagement, active = hit call of the paper (q ≤ 0.05, log2 ratio ≤ -1); settings: treatment time: 3 h
T1 sequence (whole entry): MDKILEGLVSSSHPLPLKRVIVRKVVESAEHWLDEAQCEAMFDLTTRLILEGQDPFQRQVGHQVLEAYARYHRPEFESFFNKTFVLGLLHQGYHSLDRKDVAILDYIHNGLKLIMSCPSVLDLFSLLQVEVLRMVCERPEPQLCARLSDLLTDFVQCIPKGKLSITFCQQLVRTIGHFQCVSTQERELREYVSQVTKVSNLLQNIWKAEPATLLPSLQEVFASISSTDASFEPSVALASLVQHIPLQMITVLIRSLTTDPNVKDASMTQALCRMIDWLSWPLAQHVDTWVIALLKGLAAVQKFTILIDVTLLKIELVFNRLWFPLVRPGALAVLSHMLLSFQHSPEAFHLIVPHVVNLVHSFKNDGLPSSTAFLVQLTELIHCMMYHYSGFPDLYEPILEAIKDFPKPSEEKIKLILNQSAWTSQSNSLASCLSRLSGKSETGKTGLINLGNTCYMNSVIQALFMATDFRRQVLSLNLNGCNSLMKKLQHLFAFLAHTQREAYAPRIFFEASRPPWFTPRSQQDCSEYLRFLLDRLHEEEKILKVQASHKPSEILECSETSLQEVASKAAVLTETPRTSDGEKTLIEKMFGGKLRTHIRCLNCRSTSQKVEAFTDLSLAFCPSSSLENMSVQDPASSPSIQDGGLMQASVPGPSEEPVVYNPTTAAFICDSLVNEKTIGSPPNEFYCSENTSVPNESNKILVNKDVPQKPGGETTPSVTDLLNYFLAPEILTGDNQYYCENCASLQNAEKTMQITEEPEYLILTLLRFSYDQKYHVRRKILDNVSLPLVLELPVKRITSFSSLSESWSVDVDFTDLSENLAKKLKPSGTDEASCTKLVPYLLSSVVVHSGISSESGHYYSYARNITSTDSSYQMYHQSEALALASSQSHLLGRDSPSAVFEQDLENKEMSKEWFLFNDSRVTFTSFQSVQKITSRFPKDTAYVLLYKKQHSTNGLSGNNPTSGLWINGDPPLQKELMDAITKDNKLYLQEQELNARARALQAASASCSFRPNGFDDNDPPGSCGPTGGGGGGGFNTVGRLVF
Procedure, shortened: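 Average ratios of compound to vehicle were obtained by unpaired t-test. Beforehand, 495 µg samples of HEK293T lysate in buffer with protease inhibitors were treated in triplicate with compound over a concentration series or vehicle for 3 h, then with 0.5 µM final Biotin-Ahx-Ub-VS for 1 h. Labelled deubiquitinases were NeutrAvidin-enriched, digested and quantified label-free by diaPASEF LC-MS/MS in Spectronaut, normalised to the global median. Values are log2 and cover proteins with at least two unique peptides.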

[2] = molecular target: T2, ALG13 (UniProt Q9NP73); test: log2 ratio of Biotin-Ahx-Ub-VS probe labelling (fragment/DMSO); higher = less target engagement (more negative = stronger competition), active = hit call of the paper (q ≤ 0.05, log2 ratio ≤ -1); settings: compound concentration: 200 uM; treatment time: 3 h
T2 sequence (whole entry): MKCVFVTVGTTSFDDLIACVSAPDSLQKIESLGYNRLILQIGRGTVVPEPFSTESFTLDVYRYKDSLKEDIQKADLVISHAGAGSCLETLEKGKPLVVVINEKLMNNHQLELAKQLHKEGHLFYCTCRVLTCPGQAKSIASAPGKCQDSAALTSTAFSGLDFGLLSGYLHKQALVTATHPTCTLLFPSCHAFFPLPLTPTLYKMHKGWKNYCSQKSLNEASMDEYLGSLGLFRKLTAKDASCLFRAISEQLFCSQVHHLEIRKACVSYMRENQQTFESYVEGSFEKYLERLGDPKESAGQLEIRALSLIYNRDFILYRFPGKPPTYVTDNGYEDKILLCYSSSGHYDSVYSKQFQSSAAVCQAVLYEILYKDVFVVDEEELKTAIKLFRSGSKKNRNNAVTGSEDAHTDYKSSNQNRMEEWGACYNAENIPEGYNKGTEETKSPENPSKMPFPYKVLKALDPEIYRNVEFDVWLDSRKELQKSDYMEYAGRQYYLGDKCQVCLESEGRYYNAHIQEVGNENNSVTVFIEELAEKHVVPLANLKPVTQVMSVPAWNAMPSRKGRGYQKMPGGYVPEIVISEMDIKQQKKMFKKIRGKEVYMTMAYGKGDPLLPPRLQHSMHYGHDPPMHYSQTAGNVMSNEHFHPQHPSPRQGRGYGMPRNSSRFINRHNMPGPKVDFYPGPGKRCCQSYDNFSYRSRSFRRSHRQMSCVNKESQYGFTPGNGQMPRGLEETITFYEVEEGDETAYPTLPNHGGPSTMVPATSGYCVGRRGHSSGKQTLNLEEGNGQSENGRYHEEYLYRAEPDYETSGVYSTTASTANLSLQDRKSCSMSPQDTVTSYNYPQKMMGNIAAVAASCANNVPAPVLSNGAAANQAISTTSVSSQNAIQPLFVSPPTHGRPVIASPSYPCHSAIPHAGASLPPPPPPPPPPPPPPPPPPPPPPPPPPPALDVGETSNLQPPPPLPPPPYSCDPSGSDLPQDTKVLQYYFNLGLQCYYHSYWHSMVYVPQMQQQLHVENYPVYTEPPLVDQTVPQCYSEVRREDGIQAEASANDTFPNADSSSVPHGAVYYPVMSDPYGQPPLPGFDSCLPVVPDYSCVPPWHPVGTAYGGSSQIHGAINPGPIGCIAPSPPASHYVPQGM
Procedure, shortened: (§1)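 The table lists average log2 ratios of fragment over vehicle, from an unpaired t-test on global-median-normalised Spectronaut label-free quantities. Proteins with ≥2 unique peptides were used. Samples were HEK293T lysate (495 µg) treated in triplicate with fragment at 200 µM or vehicle for 3 h, then with Biotin-Ahx-Ub-VS (0.5 µM final) for 1 h, with labelled DUBs NeutrAvidin-enriched and run by diaPASEF LC-MS/MS.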

[3] = molecular target: ATXN3 (UniProt P54252); test: as above; settings: compound concentration: 200 uM; treatment time: 3 h
Chain of ATXN3 (P54252 whole entry): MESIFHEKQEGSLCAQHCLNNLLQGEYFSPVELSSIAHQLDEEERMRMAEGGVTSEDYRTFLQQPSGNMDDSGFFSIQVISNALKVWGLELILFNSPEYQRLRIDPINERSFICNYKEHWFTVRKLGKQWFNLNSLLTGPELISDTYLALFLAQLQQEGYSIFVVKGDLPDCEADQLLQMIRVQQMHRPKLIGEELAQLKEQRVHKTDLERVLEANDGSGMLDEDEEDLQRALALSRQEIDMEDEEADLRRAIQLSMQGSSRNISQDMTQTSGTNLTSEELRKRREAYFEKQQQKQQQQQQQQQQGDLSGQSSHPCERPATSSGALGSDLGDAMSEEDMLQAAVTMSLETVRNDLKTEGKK
Procedure, shortened: as §1

[4] = molecular target: T3, BAP1 (UniProt Q92560); test: as above; settings: compound concentration: 200 uM; treatment time: 3 h
T3 sequence (whole entry): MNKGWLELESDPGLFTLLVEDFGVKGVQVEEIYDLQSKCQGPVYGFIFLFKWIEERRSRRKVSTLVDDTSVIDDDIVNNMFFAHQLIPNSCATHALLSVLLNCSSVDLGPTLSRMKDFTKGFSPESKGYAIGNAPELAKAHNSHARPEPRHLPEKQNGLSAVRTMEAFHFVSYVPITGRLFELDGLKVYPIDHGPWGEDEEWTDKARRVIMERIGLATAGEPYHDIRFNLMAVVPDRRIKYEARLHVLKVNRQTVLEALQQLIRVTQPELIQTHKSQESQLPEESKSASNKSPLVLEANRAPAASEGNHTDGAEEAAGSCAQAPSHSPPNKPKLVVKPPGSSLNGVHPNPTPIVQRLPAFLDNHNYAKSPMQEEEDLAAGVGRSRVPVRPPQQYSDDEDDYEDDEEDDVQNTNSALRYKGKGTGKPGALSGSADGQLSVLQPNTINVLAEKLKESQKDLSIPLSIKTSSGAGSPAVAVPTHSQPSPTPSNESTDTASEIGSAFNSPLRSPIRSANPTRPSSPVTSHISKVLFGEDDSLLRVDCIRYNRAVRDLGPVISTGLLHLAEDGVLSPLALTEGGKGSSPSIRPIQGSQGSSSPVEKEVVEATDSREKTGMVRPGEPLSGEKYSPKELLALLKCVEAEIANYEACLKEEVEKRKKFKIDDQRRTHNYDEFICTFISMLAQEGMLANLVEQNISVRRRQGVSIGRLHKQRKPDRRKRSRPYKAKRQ
Procedure, shortened: as §1

[5] = molecular target: EIF3F (UniProt O00303); test: as above; settings: compound concentration: 200 uM; treatment time: 3 h
Chain of EIF3F (O00303 whole entry): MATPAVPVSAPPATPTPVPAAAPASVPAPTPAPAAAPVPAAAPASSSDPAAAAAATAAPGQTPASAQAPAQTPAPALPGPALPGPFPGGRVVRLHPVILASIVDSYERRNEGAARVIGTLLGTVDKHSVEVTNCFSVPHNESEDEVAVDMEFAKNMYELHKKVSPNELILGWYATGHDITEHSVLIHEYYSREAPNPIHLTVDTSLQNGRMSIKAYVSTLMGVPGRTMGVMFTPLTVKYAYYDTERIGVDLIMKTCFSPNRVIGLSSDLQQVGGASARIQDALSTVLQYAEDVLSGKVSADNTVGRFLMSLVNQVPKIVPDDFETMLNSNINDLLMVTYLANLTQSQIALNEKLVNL
Procedure, shortened: as §1

[6] = molecular target: EIF3H (UniProt O15372); test: as above; settings: compound concentration: 200 uM; treatment time: 3 h
Chain of EIF3H (O15372 whole entry): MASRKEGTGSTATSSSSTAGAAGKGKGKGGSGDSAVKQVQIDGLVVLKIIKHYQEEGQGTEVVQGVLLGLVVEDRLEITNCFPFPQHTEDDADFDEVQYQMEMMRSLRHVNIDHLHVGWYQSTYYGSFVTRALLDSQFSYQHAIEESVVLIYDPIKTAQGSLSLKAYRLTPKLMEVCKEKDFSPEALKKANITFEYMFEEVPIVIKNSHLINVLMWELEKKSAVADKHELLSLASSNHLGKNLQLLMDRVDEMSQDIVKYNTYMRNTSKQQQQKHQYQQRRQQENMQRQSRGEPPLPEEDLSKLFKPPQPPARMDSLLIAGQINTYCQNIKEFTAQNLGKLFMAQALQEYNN
Procedure, shortened: as §1

[7] = molecular target: T4, FAM105A (UniProt Q9NUU6); test: as above; settings: compound concentration: 200 uM; treatment time: 3 h
T4 sequence (whole entry): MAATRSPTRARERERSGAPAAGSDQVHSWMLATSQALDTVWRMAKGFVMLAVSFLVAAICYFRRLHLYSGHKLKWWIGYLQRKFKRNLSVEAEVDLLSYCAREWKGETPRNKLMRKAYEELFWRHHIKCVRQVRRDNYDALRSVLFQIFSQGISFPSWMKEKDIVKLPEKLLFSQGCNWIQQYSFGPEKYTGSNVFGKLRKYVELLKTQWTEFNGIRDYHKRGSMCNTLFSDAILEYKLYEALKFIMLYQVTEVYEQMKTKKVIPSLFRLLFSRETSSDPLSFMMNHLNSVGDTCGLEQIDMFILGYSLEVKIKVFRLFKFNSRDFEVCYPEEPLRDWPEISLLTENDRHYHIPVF
Procedure, shortened: as §1

[8] = molecular target: OTUB1 (UniProt Q96FW1); test: as above; settings: compound concentration: 200 uM; treatment time: 3 h
Chain of OTUB1 (Q96FW1 whole entry): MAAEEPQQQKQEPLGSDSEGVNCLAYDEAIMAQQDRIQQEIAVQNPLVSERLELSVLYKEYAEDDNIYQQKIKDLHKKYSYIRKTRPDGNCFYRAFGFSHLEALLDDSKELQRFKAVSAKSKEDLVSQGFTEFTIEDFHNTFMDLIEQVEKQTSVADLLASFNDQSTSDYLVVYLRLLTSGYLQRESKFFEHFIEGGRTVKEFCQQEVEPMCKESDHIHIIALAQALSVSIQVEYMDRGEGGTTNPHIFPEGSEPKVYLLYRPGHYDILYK
Procedure, shortened: as §1

[9] = molecular target: T5, OTUD4 (UniProt Q01804); test: as above; settings: compound concentration: 200 uM; treatment time: 3 h
T5 sequence (whole entry): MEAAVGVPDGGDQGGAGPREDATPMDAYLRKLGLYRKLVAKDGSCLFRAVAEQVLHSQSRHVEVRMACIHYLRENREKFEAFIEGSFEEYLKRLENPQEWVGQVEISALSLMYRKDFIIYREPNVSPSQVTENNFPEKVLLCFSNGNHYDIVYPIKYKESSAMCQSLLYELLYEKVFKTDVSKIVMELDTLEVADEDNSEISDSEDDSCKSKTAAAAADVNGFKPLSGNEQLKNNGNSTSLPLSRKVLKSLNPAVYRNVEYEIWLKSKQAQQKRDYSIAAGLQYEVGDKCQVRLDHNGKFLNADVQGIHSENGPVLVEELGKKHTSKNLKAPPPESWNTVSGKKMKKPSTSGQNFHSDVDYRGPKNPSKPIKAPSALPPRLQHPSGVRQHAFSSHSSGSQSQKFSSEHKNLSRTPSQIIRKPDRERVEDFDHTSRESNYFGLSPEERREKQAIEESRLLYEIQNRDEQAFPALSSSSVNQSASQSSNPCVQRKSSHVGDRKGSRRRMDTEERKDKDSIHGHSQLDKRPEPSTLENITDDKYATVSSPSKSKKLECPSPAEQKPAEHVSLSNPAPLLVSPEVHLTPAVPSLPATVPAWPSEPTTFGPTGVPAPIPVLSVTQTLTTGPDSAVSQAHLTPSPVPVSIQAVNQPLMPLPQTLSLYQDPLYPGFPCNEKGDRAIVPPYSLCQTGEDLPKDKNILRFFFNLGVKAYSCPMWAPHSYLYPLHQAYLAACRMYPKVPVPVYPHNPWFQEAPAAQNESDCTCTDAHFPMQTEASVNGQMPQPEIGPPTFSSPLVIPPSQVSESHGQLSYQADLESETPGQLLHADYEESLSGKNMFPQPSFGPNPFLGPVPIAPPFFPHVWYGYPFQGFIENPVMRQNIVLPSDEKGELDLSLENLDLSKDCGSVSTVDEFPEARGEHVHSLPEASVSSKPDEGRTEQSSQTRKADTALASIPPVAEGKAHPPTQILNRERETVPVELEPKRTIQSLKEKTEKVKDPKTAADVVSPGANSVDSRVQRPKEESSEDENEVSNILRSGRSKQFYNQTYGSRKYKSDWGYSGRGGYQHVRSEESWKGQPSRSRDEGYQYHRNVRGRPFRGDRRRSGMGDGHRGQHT
Procedure, shortened: as §1

[10] = molecular target: T6, OTUD5 (UniProt Q96G74); test: as above; settings: compound concentration: 200 uM; treatment time: 3 h
T6 sequence (whole entry): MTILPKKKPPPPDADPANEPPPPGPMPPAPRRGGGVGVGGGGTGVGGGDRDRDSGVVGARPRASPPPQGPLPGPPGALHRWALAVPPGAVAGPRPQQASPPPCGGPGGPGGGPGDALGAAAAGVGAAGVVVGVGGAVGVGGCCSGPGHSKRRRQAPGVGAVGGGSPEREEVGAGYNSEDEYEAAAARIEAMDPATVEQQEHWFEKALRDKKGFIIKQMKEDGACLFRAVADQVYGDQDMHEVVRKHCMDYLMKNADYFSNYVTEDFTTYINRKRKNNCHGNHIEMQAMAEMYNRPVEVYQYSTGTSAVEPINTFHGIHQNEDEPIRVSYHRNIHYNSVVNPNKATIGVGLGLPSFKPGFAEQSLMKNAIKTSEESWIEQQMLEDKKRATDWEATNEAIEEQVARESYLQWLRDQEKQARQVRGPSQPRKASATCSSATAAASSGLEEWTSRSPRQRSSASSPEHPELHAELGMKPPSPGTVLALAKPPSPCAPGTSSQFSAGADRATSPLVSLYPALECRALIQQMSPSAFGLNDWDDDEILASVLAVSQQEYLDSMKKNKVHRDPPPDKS
Procedure, shortened: as §1

Measured: log2 ratio of Biotin-Ahx-Ub-VS probe labelling

O=C(CCl)NC1CCCc2ccccc21 (stereo not drawn)
inactive: [1]; compound concentration: 0.78uM -0.0722 | [1]; compound concentration: 1.56uM -0.0473 | [1]; compound concentration: 3.13uM -0.124 | [1]; compound concentration: 6.25uM -0.102 | [1]; compound concentration: 12.5uM -0.214 | [1]; compound concentration: 25uM -0.157 | [1]; compound concentration: 50uM -0.0382 | [1]; compound concentration: 100uM -0.104 | [1]; compound concentration: 200uM -0.148

O=C(CCl)Nc1nnc(CC(F)(F)F)o1
inactive: [2] -0.0296 | [3] -0.129 | [4] -0.573 | [5] -0.0944 | [6] 0.23 | [7] 0.0181 | [8] 0.15 | [9] -0.445 | [10] -0.385
